# Shown is part of a subset that was picked to be rich in hits.
# Vaccinia pol inh: blocks vaccinia virus processive DNA synthesis. normalized absorbance, % (no concentration beside the values). actives 0.94% (n = 46,000). in vitro processive DNA synthesis, absorbance read-out; active compounds read low; in the data active = normalized absorbance mostly below about 85%, no sharp cut-off; inactive = mostly above about 86%
# Starred values were filed as active, the others as inactive.
SMILES,Vaccinia pol inh
O=C(OCc1ccccc1)C1=COCCO1,103.0
O=C1c2cccc(O)c2C(=O)c2c(O)cccc21,100.0
Clc1cccc(-c2nnc3c4ccccc4ncn23)c1,88.9
CC(C)C(C)(C#N)NC(=O)c1cccnc1Oc1ccc(Cl)cc1 (configuration not stated),100.1
COc1ccc(-c2n[nH]c(C(F)(F)F)c2-c2cc3ccccc3o2)c(O)c1,63.2*
CCOC(=O)c1cnn(-c2ccccn2)c1N,101.4
c1c2c(cc3sc(N4CCOCC4)nc13)OCCO2,98.3
Oc1ccc(Cl)cc1Sc1cc(Cl)ccc1O,77.2*
Cc1cccc2c1-c1sc(C(=O)NC3CCCC(C)C3C)cc1CO2 (configuration not stated),100.1
Cc1ccc(CNC(=O)c2cccnc2Sc2cccc(C(F)(F)F)c2)cc1,100.8
Cc1c(O)ccc(-c2n[nH]c(C(F)(F)F)c2Oc2ccccc2)c1O,93.0
CC(=O)Nc1ccc(N=Cc2ccc(C)cc2)cc1,100.1
C=CCn1c(C(C)NC(=O)c2ccccc2)nc2ccccc21 (configuration not stated),101.0
CCOc1ccc(-n2ccnc2SCC(=O)Nc2ccc(Cl)cc2)cc1,98.4
CN(C)CCCn1cc(C2=C(c3c[nH]c4ccccc34)C(=O)NC2=O)c2ccccc21,67.5*
O=C(COc1ccc2ccccc2c1)Nc1c2c(nn1-c1ccc(F)cc1)CS(=O)(=O)C2,91.9
Cn1cc(-c2ccccc2C(=O)O)c(=O)c2ccccc21,97.6
CC(C)C(=O)Nc1ccccc1-c1nc2ccccc2[nH]1,93.8
CCOc1cccc2sc(NC(=O)c3ccccc3F)nc12,104.7
CN(C1CCCCC1)S(=O)(=O)c1ccc(C(=O)Nc2nccs2)cc1,88.1
COc1cc(/C=C2/SC(=Nc3ccccc3)N(CCc3ccccc3)C2=O)ccc1OCC(N)=O,100.3
Cc1ccc(CSc2nc3ccccc3c(=O)n2Cc2ccccc2)cc1,102.1
COc1ccc2cc3[n+](cc2c1OC)CCc1cc2c(cc1-3)OCO2,81.7*

# High-throughput results deposited in PubChem by ICCB-Longwood Screening Facility, Harvard Medical School.
